# Tested on: Plasmodium falciparum Sir2 (PF13_0152, Sir2A)
# Experiment: pfSir2 binders on small-molecule microarrays, primary screen, biochemical, small-molecule microarray, 635 nm fluorescence (AID 1098);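 further: score merges spot fluorescence intensity with its signal-to-noise ratio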
# Conditions: small-molecule microarray binding, fluorescence 635 nm; higher = more signal
row,SMILES,composite z-score
1,COCCOC(=O)N1C(=O)[C@@]2(c3cc(C#CC4=CCCCC4)ccc31)[C@H](c1ccccc1OCCO)N1[C@H](c3ccccc3)[C@H](c3ccccc3)OC(=O)[C@H]1[C@@H]2C(=O)Nc1nc2ccccc2s1,1.09
2,CCCNC(=O)[C@@H]1c2ccccc2C(=O)N(C(C)C)[C@H]1c1ccc(CO)cc1,0.32
3,CCCCO[C@H]1C[C@H]2C(I)=C[C@@H]1C(=O)[C@]21CO1,1.08
4,CC(C)(C)OC(=O)CC[C@]1(C(=O)NCC(O)CO)N=C(c2ccc(OCCCO)cc2)O[C@H]1c1ccccc1 (stereo partly specified),0.835
5,C=CC[C@]1(C(=O)O)COC(c2ccc(OCCCO)cc2)=N1,1.58
6,CN1C(=O)C2C=CC(C(O)c3ccccn3)N(N(c3ccccc3)c3ccccc3)C2C1=O (stereo unspecified),1.44
7,[N-]=[N+]=NCc1ccccc1C[C@@]1(C(=O)N2CCOCC2)N=C(c2ccc(OCCCO)cc2)O[C@@H]1c1ccccc1,0.511
8,CC(=O)NCCCC[C@@H]1NC(=O)[C@@H]2C[C@H](C(=O)NCCCC[N+](C)(C)C)[C@H](c3ccc(O)cc3)N2C1=O,1.46
9,C[C@H]1NC(=O)[C@@]23C(=O)N[C@@H](Cc4ccccc4)C2[C@H](C)[C@@]2(C)O[C@H]2C3/C=C/C/C=C\CNC(=O)[C@H](Cc2ccccc2)NC1=O (stereo partly specified),1.29
10,[N-]=[N+]=Nc1ccccc1C[C@]1(C(N)=O)N=C(c2ccc(OCCCO)cc2)O[C@H]1c1ccccc1N=[N+]=[N-],0.902
11,O=C1O[C@@H](c2ccccc2)[C@@H](c2ccccc2)N2[C@@H](c3ccc(O)cc3)[C@]3(C(=O)Nc4ccc(C#CC5=CCCCC5)cc43)[C@@H](C(=O)NC[C@H](O)c3ccccc3)[C@H]12,1.12
12,CCOC(=O)C1=CC[C@@H](c2ccccc2C(F)(F)F)N(S(=O)(=O)c2ccc(C)cc2)[C@H]1c1ccc(C#N)cc1,0.668
13,O[C@@H](Cc1ccccc1)[C@@H](/C=C/C1CC1)N(CC#Cc1ccccc1)Cc1cccc(Cl)c1,-0.546
14,CN(C)CCCCNC(=O)[C@@H]1C[C@@H]2C(=O)N[C@@H](Cc3ccccc3)C(=O)N2[C@@H]1c1cccc(OCCO)c1,0.769
15,COc1ccc([Si](C)(C)[C@@H]2[C@@H](CC(=O)N(CCO)Cc3ccccc3)O[C@]3(C(=O)N(c4ccccc4)c4ccccc43)[C@H]2C)cc1,0.908
16,CC=CC(O)C1C=CC2C(=O)N(c3ccccc3)C(=O)C2N1Nc1ccccc1F (stereo unspecified),0.32

row,SMILES,composite z-score
1,C=CC1c2cc(O)c(OC)cc2CCN1Cc1cc2c(cc1Br)OCO2 (stereo unspecified),1.59
2,CC(C)C(CO)N1C(=O)[C@@H]2C3C(=O)OCCC/C=C\[C@H]3OC23C=CCN(C(C)(C)C)C(=O)[C@@H]13 (stereo partly specified),1.2
3,[N-]=[N+]=NCc1ccccc1C[C@@]1(C(=O)N2CCCCC2)N=C(c2ccc(OCCCO)cc2)O[C@@H]1c1ccccc1,0.884
4,O=C1C[C@@](C(=O)NCCN2CCOCC2)(c2ccc([N+](=O)[O-])cc2)[C@@H](c2ccc(CO)cc2I)N1C1CCCCC1,0.979
5,COC(=O)c1c(CC[C@@H](CO)NC(=O)N2CCC[C@H]2Cn2cc(Cc3ccccc3)nn2)oc(C(C)=O)c1C(=O)OC,0.787
6,O=C1NC(=O)C2C1C=CC(C(O)c1cccc3ccccc13)N2Nc1ccc(Cl)cc1Cl (stereo unspecified),0.477
7,N#Cc1ccc(C(O)C2C=CC3C(=O)N(c4ccccc4)C(=O)C3N2Nc2ccccc2)cc1 (stereo unspecified),0.592
8,COC(=O)[C@@]1(Cc2ccc(OC)cc2)[C@H]2c3cc(C(=O)N(C)C)n(C[C@H](O)CO)c3C[C@H]2CN1C(=O)c1ccccc1,1.43
9,COc1cc(OC)c(C(O)C2C=CC3C(=O)N(c4ccccc4)C(=O)C3N2Nc2ccccc2)cc1Br (stereo unspecified),1.53
10,COCCCNC(=O)[C@@]1(Cc2ccccc2N=[N+]=[N-])N=C(c2ccc(OCCCO)cc2)O[C@H]1c1ccccc1,1.55
11,C=C(C)C1CCC(C(O)C2C=CC3C(=O)N(C)C(=O)C3N2N2CCCCC2)CC1 (stereo unspecified),0.925
12,Cc1ccc(S[C@]2(C(=O)O)CC(=O)N(C3Cc4ccccc4C3)[C@@H]2c2ccc(CO)cc2)cc1,1.02
13,O=C1C2C=CC(C(O)c3ccc(Br)cc3)N(Nc3ccccc3F)C2C(=O)N1c1ccccc1 (stereo unspecified),0.708
14,CC(C)(C)N1CC=CC23O[C@@H]4C=CCCOC(=O)C4[C@H]2C(=O)N(CCO)[C@@H]3C1=O (stereo partly specified),-1.04
15,C=CCNC(=O)[C@H]1[C@@H]2C(=O)O[C@@H](c3ccccc3)[C@@H](c3ccccc3)N2[C@@H](c2ccc(O)cc2)[C@]12C(=O)N(C(=O)OCCOC)c1ccccc12,1.27

# Reference: PubChem BioAssay
